Compound activity (PubChem BioAssay)
Only some compounds are listed: those with a hit (about 19% of all), similar ones and a draw of the others.
TDP1 cell noCPT = qHTS for Inhibitors of human tyrosyl-DNA phosphodiesterase 1 (TDP1): qHTS in cells in absence of CPT | DT40 Tdp1-/- hTDP1 cells, no CPT, ATP luminescence, 48 h | Potency, µM (top dose mostly 46.2 µM), actives largely listed as inhibitors | 420,000 compounds, 15% hits | AID 686978, 2013; also: nearly all actives have a fitted effect of over 55% in size
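No-CPT arm: Tdp1-/-;hTDP1 DT40 cells (400/well) plus compounds, incubated ≥48 hr at 37 °C. Readout CellTiter-Glo luminescence.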
HT1080 IDH1KD tx = HT-1080 IDH1 knockdown cell toxicity (counter line) | 360,000 compounds, 2% hits | HT-1080 IDH1 knockdown viability, ATP luminescence, 48 h | Potency, µM (series often up to 46.1 µM), most hits filed as cytotoxic
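HT-1080-IDH1KD cells (IDH1 knocked down), 750/well in RPMI with 5% FBS, treated with compound 48 h at 37 degrees C. Viability by CellTiter-Glo luminescence, normalised to DMSO and no-cell wells; concentration-response curves classed.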
IL-1B inflam inh = blocks inflammasome-driven IL-1 beta release. 360,000 compounds, 4.7% hits. activity change, % at 57.5 µM. THP-1 LPS/ATP IL-1B secretion, AlphaLISA, 16 h; hits give low values. AID 743279; in the data active = activity change below about -50%; inconclusive = mostly about -30% to -49%
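Secreted IL-1B measured by AlphaLISA bead assay after 16 h compound exposure of THP-1 cells; compounds (final up to 57.5 uM) added 1 h before LPS (250 ng/mL) and ATP (1.25 mM) stimulation; lower signal means less secretion.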
DT40 TDP1 CPT = DT40-hTDP1 cell growth loss with CPT; chicken DT40 Tdp1-/-;hTDP1 cells + 20 nM CPT, ATP luminescence, 48 h; 420,000 compounds, 12% hits; Potency, µM (highest dose often 46.2 µM), most hits filed as inhibitors; also: nearly all actives have a fitted effect of over 55% in size
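Cell growth measured by CellTiter-Glo luminescence after a minimum 48 h, 37 C compound exposure with 20 nM CPT in Tdp1-knockout DT40 cells stably expressing hTDP1, seeded 400/well; qHTS titration format.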
HT1080NT lethal = kills 2HG-producing HT-1080-NT fibrosarcoma cells; AID 686970; HT-1080-NT fibrosarcoma viability, CellTiter-Glo ATP luminescence, 48 h; 360,000 compounds, 1.6% hits; Potency, µM (highest dose often 46.1 µM), most hits filed as cytotoxic;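 also: NT is the 2HG producing partner of a matched IDH1 knockdown line; nearly all actives have a fitted effect of over 55% in size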
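HT-1080-NT fibrosarcoma cells (2HG-overproducing), 750 cells/well in RPMI with 5% FBS, dosed after 2 h and incubated 48 h at 37C. CellTiter-Glo luminescence normalized to DMSO and no-cell wells; concentration-response curves fitted and classed.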
Large screens that a line does not name were inactive. Unless noted, calls follow the shape of the dose curve; as a rule, active = well fitted curve in the direction sought with a large enough effect; inconclusive = small, poorly fitted or top-dose-only effect, or another doubt; inactive = no such curve, though single readings can be large; an effect the other way counts as inactive or inconclusive.

CC(C)c1ccc(C2c3[nH]c4ccccc4c3C[C@H]3C(=O)N(c4ccccc4C(=O)N4CCC[C@@H]4C(=O)O)C(=O)N23)cc1 (stereo partly drawn)	none
Cc1cc(N2CCN(c3ccccn3)CC2)n2cc(-c3ccccc3)nc2n1	TDP1 cell noCPT 18µM, DT40 TDP1 CPT 21µM
Cc1cccc(C2=NC(C(F)(F)F)(C(F)(F)F)c3c(n(-c4ccc(F)cc4)c(=O)[nH]c3=O)N2)c1	TDP1 cell noCPT 16.4µM, DT40 TDP1 CPT 20.6µM
Cc1ccc(-n2c(C)cc(/C=C3/C(=N)N4C(c5ccccc5)=CSC4=NC3=O)c2C)cc1	TDP1 cell noCPT 23µM, DT40 TDP1 CPT inconclusive
Fc1ccc(N2CCN(Cc3nnc(-c4ccccc4)o3)CC2)cc1	none
CCn1c(O)c(/C=N/N=C2CCCCC2)c2cc(C3=NNC(=O)CC3)ccc21	TDP1 cell noCPT 10.3µM, DT40 TDP1 CPT 8.2µM
CCC1CN(C(=O)N2CCC(C(=O)NCCCc3ccccc3)CC2)c2ccccc2O1 (stereo not drawn)	TDP1 cell noCPT inconclusive, DT40 TDP1 CPT 16µM (no result: HT1080 IDH1KD tx, IL-1B inflam inh, HT1080NT lethal)
c1ccc(-c2ccc(CNC3CC3)cc2)cc1	IL-1B inflam inh -87, DT40 TDP1 CPT inconclusive
COc1ccc(-c2csc(N(CCc3ccc(OC)c(OC)c3)C(=O)COc3ccccc3)n2)cc1	TDP1 cell noCPT 16µM, DT40 TDP1 CPT inconclusive
CCOc1ccc(N2CC(C(=O)NCc3ccc4c(c3)OCO4)CC2=O)cc1 (stereo not drawn)	none
CSc1cccc(NC(=S)N(Cc2ccccc2)Cc2cccnc2)c1	TDP1 cell noCPT inconclusive, IL-1B inflam inh inconclusive
CN(CCO)S(=O)(=O)c1ccc2c(c1)C(=NO)c1cc(S(=O)(=O)N(C)CCO)ccc1-2	TDP1 cell noCPT 11.6µM
Cn1c(=S)c2[nH]c(SCCN3CCCC3)nc2n(C)c1=O	TDP1 cell noCPT 23µM, DT40 TDP1 CPT inconclusive
CCc1c(C)sc2c1CCN(Cc1ccccc1)C2c1ccccc1 (stereo not drawn)	TDP1 cell noCPT 2.91µM, DT40 TDP1 CPT 7.31µM (no result: HT1080 IDH1KD tx, IL-1B inflam inh, HT1080NT lethal)
CC1C(=O)N(Cc2cn(Cc3ccco3)nn2)CCS(=O)(=O)N1Cc1ccc(-c2ccc(F)cc2)cc1 (stereo not drawn)	TDP1 cell noCPT inconclusive, DT40 TDP1 CPT inconclusive
CSc1snc(SCC(N)=O)c1C#N	none
CCOc1ccc(CCN2C(=S)N([C@@H](Cc3ccc(O)cc3)CN3CCC[C@@H]3CN3C(=S)NC[C@@H]3CC(C)C)C[C@@H]2CC(C)C)cc1	TDP1 cell noCPT 21µM, IL-1B inflam inh -59, DT40 TDP1 CPT 16µM
CCCNc1nc(C)cc(-c2cc(C(=O)NC3CCCC3)on2)n1	TDP1 cell noCPT inconclusive
Cc1ccc(S(=O)(=O)N2CCCOC2CNC(=O)C(=O)NCCc2c[nH]c3ccccc23)cc1 (stereo not drawn)	TDP1 cell noCPT 18.4µM, IL-1B inflam inh -59.7, DT40 TDP1 CPT 14.6µM
CCOc1ccc(C(=O)NN2C(=O)C3C4C=CC(O4)C3C2=O)cc1 (stereo not drawn)	none
COc1ccccc1Nc1nc(-c2sc(NC(=O)c3ccccc3)nc2C)cs1	TDP1 cell noCPT inconclusive, DT40 TDP1 CPT inconclusive
COc1ccc(NC(=O)N(Cc2cc3cc(OC)c(OC)cc3[nH]c2=O)CC2CCCO2)cc1 (stereo not drawn)	TDP1 cell noCPT inconclusive, DT40 TDP1 CPT inconclusive
COc1cc(-c2nnc(SCc3cc(=O)oc4cc(O)c(O)cc34)o2)cc(OC)c1OC	HT1080 IDH1KD tx inconclusive
COc1ccc(N2CCN(C(=O)Cn3ncc4c([nH]c5ccccc54)c3=O)CC2)cc1	none
O=C(Nc1ccc(Cl)c(Cl)c1)Nc1ccc(N2CCCC2)c(S(=O)(=O)Nc2ccccc2Cl)c1	TDP1 cell noCPT 4.1µM, HT1080 IDH1KD tx 13µM, IL-1B inflam inh -52, DT40 TDP1 CPT 3.3µM, HT1080NT lethal inconclusive
COc1ccc(/C(C)=N/OC/C(O)=C(\C#N)c2nc3ccccc3[nH]2)c(OC)c1	none
CCOc1ccc(S(=O)(=O)N(CC(=O)Nc2ccc(OC)c(Cl)c2)c2ccccc2)cc1	none (no result: HT1080 IDH1KD tx, IL-1B inflam inh, HT1080NT lethal)
Nc1n[nH]c(N)c1N=Nc1ccc2c(c1)OCO2	TDP1 cell noCPT inconclusive, IL-1B inflam inh inconclusive, DT40 TDP1 CPT inconclusive
N#C/C(=C\c1ccc(N2CCOCC2)o1)C(=O)NC1CCCCC1	TDP1 cell noCPT inconclusive
Cc1ccc(Oc2ccc(S(=O)(=O)N3CCOCC3)cc2C(N)=O)c(-n2nc3ccccc3n2)c1	TDP1 cell noCPT 4.1µM, HT1080 IDH1KD tx 4.1µM, DT40 TDP1 CPT 3.7µM, HT1080NT lethal inconclusive
